“And” between values parts separate entries of the source, which are not always exact repeats. Identical values can stand only once. Records with an inconclusive call do not appear. A call without a number means that no potency is given here. Where a structure was tested more than once in an assay, its records may differ in their call. The source made the active and inactive calls. Unless noted, calls come from the whole dose curve; as a rule, active = well fitted curve in the direction sought with a large enough effect in the repeat runs; inconclusive = weak or mixed curves; inactive = no such curve, though single readings can be large; an effect the other way counts as inactive or inconclusive.
Key:
[1] = A CellTox Green Cytotoxicity Assay to monitor cytotoxicity in HEK293 cells - 32 hour (AID 1224881); note: nearly all actives have a fitted effect of over 40% in size; note: potency is the fitted concentration of half-maximal effect
How it was run: (§1)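 HEK293 cells premixed with CellTox Green dye were seeded at 600 cells/well and left 5 h at 37 C/5% CO2 before pin transfer of 23 nL compound in DMSO. Fluorescence from dye bound to dead-cell DNA was read during 40 h treatment.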

[2] = A CellTox Green Cytotoxicity Assay to monitor cytotoxicity in HepG2 cells - 0 hour (AID 1224882); note: nearly all actives have a fitted effect of over 35% in size; note: potency is the fitted concentration of half-maximal effect
How it was run: (§2)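 HepG2 cells were seeded together with the CellTox Green dye at 600 cells/well, left 5 h at 37 C/5% CO2, then given compounds in DMSO. Fluorescence from dye bound to dead-cell DNA was read repeatedly over 40 h of treatment at 37 C.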

[3] = A CellTox Green Cytotoxicity Assay to monitor cytotoxicity in HepG2 cells - 32 hour (AID 1224883); note: nearly all actives have a fitted effect of over 50% in size; note: potency is the fitted concentration of half-maximal effect
How it was run: as §2

[4] = A CellTox Green Cytotoxicity Assay to monitor cytotoxicity in HEK293 cells - 8 hour (AID 1224884); note: nearly all actives have a fitted effect of over 35% in size; note: potency is the fitted concentration of half-maximal effect
How it was run: as §1

[5] = qHTS RealTime-Glo MT Cell Viability Assay in HepG2 cells - 16 hour (AID 1224885); note: nearly all actives have a fitted effect of over 50% in size; note: potency is the fitted concentration of half-maximal effect
How it was run: (§3)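 HepG2 suspension premixed with RealTime-Glo reagents is plated at 600 cells per well and left 5 h at 37 C/5% CO2. Compounds in DMSO then go in, and bioluminescence reflecting viable cell number is recorded over 40 h.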

[6] = qHTS RealTime-Glo MT Cell Viability Assay in HepG2 cells - 0 hour (AID 1224889); note: nearly all actives have a fitted effect of over 50% in size; note: potency is the fitted concentration of half-maximal effect
How it was run: as §3

[7] = A CellTox Green Cytotoxicity Assay to monitor cytotoxicity in HepG2 cells - 8 hour (AID 1224890); note: nearly all actives have a fitted effect of over 45% in size; note: potency is the fitted concentration of half-maximal effect
How it was run: as §2

[8] = qHTS assay to identify small molecule antagonists of the estrogen receptor alpha (ER-alpha) signaling pathway using the BG1 cell line in the presence of 0.1 nM 17-beta-estradiol - cell viability counter screen (AID 1259241); note: nearly all actives have a fitted effect of over 40% in size
How it was run: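 Following 5 days in phenol red-free medium with charcoal-stripped serum, VM7Luc4E2 cells received test compounds alongside 0.1 nM 17beta-estradiol (final) at 37C for 22 hr. Live cells were then quantified via protease-substrate fluorescence.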

[9] = qHTS assay to identify small molecule antagonists of the androgen receptor (AR) signaling pathway using the MDA cell line in the presence of 0.5 nM R1881 - cell viability counter screen (AID 1259242); note: nearly all actives have a fitted effect of over 45% in size; note: potency is the fitted concentration of half-maximal effect
How it was run: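 MDA-kb2 cells (human breast carcinoma, stably carrying MMTV-luciferase reporter) were exposed to compounds with 0.5 nM R1881 (final) for 16 hr at 37C, 0% CO2; viability then read as live-cell protease fluorescence (CellTiter-Fluor, 30 min) in the same wells.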

[10] = target: Estrogen receptor (Homo sapiens) (UniProt P03372); test: qHTS assay to identify small molecule antagonists of the estrogen receptor alpha (ER-alpha) signaling pathway using the BG1 cell line in the presence of 0.1 nM 17-beta-estradiol (AID 1259244); note: nearly all actives have a fitted effect of over 50% in size
How it was run: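 VM7Luc4E2 cells (endogenous full-length ER-alpha, stable 4xERE-luciferase) were grown 5 days in phenol red-free medium with charcoal-stripped FBS, then exposed 22 h at 37C to compounds plus 0.1 nM (final) 17beta-estradiol; ONE-Glo luminescence read-out.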

[11] = qHTS assay to identify small molecule HDAC inhibitors (AID 1259364); note: top concentration of the series differs between compounds; nearly all actives have a fitted effect of over 45% in size
How it was run: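 Wild-type HCT-116 cells were plated overnight, exposed to compounds for 2 h at 37 °C, then given HDAC-Glo class I/II luminogenic reagent for 30 min at room temperature before luminescence was read.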

[12] = qHTS assay to identify small molecule HDAC inhibitors - cell viability counter screen (AID 1259365)
How it was run: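 HCT-116 wild-type, overnight attachment; 2hr drug exposure, 37C; CellTiter-Glo luminescent ATP readout after 30min RT.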

[13] = qHTS assay to identify small molecule agonists of the sonic hedgehog signaling (Shh) pathway - cell viability counter screen (AID 1259366); note: nearly all actives have a fitted effect of over 50% in size; note: potency is the fitted concentration of half-maximal effect
How it was run: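 Compounds in DMSO were pin-transferred onto 3T3 Gli1-Luc cells that had settled 4hr; plates then stood 24hr at 37C and 5% CO2. One hour before the end, CellTiter-Fluor was added and fluorescence recorded.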

[14] = qHTS assay to identify small molecule antagonists of the sonic hedgehog signaling (Shh) pathway - cell viability counter screen (AID 1259367); note: nearly all actives have a fitted effect of over 55% in size; note: potency is the fitted concentration of half-maximal effect
How it was run: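 NIH/3T3-derived Gli1-Luc reporter cells (2,000 per well) rested 4 hr at 37 C, then received DMSO compounds plus conditioned medium. After 23 hr of treatment, CellTiter-Fluor was added for 1 hr at 37C and fluorescence read.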

[15] = qHTS assay to identify small molecule agonists of the sonic hedgehog signaling (Shh) pathway (AID 1259368; calls by dose curve; note: series mostly up to about 92 µM; nearly all actives have a fitted effect of over 15% in size)
How it was run: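 NIH/3T3-derived 3T3Gli1-Luc cells carrying a stably integrated Gli1 response element–firefly luciferase reporter were plated, left 4 hr at 37 C, then given compounds in DMSO for 24 hr. Luminescence was read 30 min after adding luciferase reagent.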

[16] = qHTS RealTime-Glo MT Cell Viability Assay in HEK293 cells - 24 hour (AID 1224886); note: nearly all actives have a fitted effect of over 50% in size; note: potency is the fitted concentration of half-maximal effect
How it was run: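 Reads taken at 0, 8, 16, 24, 32 and 40 h from the same wells. HEK293 cells (600/well) carried RealTime-Glo reagents from seeding, with compound added after a 5 h settle at 37 C.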

[17] = qHTS RealTime-Glo MT Cell Viability Assay in HEK293 cells - 8 hour (AID 1224887); note: nearly all actives have a fitted effect of over 50% in size; note: potency is the fitted concentration of half-maximal effect
How it was run: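 HEK293 cells mixed with RealTime-Glo reagents (NanoLuc plus cell-permeant prosubstrate) at 600 cells/well, preincubated 5 h at 37 C/5% CO2, then given 23 nL compound in DMSO. Nonlytic luminescence from viable cells was read at 0, 8, 16, 24, 32 and 40 h.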

[18] = qHTS assay to identify small molecule phospholipidosis (PLD) inducers (AID 1259344; active = well fitted curve in the direction sought with a large enough effect; an effect the other way counts as inactive or inconclusive)
How it was run: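 HepG2 cells on collagen I, attached 4 h at 37 C, were co-treated with compound and LipidTOX Red dye for 24 h at 37 C, then fixed with paraformaldehyde plus Hoechst 33342 and imaged by high-content microscopy for phospholipid accumulation.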

[19] = A CellTox Green Cytotoxicity Assay to monitor cytotoxicity in HEK293 cells - 16 hour (AID 1224888); note: nearly all actives have a fitted effect of over 35% in size
How it was run: as §1

[20] = target: Androgen receptor (Homo sapiens) (UniProt P10275); test: qHTS assay to identify small molecule antagonists of the androgen receptor (AR) signaling pathway using the MDA cell line in the presence of 0.5 nM R1881 (AID 1259243); note: nearly all actives have a fitted effect of over 50% in size
How it was run: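 MDA-kb2 human breast carcinoma cells carrying an MMTV-luciferase reporter (AR- and GR-responsive) were plated, rested 5 hr at 37C, dosed with compounds, then stimulated with 0.5 nM R1881 (final) for 16 hr; luminescence was read after ONE-Glo.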

Chain of Estrogen receptor (Homo sapiens) (P03372 whole entry, looked up): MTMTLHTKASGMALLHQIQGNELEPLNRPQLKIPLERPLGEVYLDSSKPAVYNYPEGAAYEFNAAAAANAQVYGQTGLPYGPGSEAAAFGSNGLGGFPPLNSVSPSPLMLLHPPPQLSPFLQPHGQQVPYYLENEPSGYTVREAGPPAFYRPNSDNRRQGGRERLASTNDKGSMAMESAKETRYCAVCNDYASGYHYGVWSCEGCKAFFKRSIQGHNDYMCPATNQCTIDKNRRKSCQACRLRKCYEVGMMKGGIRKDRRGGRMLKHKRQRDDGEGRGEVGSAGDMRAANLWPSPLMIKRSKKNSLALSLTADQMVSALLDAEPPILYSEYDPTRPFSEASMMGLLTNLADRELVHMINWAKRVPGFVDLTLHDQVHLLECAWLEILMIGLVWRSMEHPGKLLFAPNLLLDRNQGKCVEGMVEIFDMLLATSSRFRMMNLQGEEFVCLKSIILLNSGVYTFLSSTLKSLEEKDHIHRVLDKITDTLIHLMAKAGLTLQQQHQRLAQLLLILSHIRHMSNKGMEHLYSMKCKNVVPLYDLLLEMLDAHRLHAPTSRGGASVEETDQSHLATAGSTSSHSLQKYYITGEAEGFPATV
Chain of Androgen receptor (Homo sapiens) (P10275 whole entry, looked up): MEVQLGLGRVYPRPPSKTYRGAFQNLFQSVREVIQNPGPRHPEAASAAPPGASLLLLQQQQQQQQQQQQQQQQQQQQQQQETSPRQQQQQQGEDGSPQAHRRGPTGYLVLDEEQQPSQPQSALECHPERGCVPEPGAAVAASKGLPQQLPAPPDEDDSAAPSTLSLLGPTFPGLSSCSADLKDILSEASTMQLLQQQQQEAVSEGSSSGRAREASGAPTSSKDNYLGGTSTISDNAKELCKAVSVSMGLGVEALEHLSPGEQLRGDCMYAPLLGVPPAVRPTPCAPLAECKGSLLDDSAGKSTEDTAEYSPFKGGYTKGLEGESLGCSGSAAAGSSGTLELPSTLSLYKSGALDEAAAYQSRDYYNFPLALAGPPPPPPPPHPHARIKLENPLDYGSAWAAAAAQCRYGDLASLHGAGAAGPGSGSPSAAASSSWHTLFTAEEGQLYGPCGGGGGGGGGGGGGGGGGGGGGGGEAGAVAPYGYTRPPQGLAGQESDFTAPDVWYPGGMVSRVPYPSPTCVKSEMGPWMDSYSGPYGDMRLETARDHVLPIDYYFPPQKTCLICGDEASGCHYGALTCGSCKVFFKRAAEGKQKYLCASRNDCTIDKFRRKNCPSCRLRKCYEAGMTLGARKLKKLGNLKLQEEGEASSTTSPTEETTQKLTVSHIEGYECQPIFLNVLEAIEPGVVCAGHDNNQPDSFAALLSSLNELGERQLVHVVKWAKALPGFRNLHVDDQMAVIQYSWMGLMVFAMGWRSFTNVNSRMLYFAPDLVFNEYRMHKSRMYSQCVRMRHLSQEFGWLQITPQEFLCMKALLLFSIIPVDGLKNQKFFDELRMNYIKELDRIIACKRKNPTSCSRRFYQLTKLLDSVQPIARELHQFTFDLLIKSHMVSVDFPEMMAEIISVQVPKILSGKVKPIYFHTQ

Compound: COC(=O)C(C)Oc1ccc(Oc2ncc(C(F)(F)F)cc2Cl)cc1 (stereo not drawn)
- Potency [1]: inactive
- Potency [2]: inactive
- Potency [3]: inactive
- Potency [4]: inactive
- Potency [5]: inactive
- Potency [6]: inactive
- Potency [7]: inactive
- Potency [8]: inactive
- Potency [9]: inactive
- Potency [10]: inactive
- Potency [11]: inactive
- outcome [12]: inactive
- Potency [13]: inactive
- Potency [14]: inactive
- Potency [15]: inactive

Compound: CCCCCCOCCOCCO
- Potency [1]: inactive
- Potency [2]: inactive
- Potency [3]: inactive
- Potency [4]: inactive
- Potency [5]: inactive
- Potency [16]: inactive
- Potency [17]: inactive
- Potency [6]: inactive
- Potency [7]: inactive
- Potency [8]: inactive
- Potency [9]: inactive
- Potency [11]: inactive
- outcome [12]: inactive
- Potency [13]: inactive
- Potency [14]: inactive
- Potency [15]: inactive

Compound: NCCOCCO
- Potency [1]: inactive
- Potency [2]: inactive
- Potency [3]: inactive
- Potency [4]: inactive
- Potency [5]: inactive
- Potency [16]: inactive
- Potency [17]: inactive
- Potency [6]: inactive
- Potency [7]: inactive
- Potency [8]: inactive
- Potency [9]: inactive
- Potency [10]: inactive
- Potency [11]: inactive
- outcome [12]: inactive
- Potency [13]: inactive
- Potency [14]: inactive

Compound: Cc1ccc(/C(=C\CN2CCCC2)c2ccccn2)cc1
- Potency [1]: inactive
- Potency [2]: inactive
- Potency [3]: inactive
- Potency [4]: inactive
- Potency [5]: inactive
- Potency [16]: inactive
- Potency [6]: inactive
- Potency [7]: inactive
- Potency [8]: inactive
- Potency [9]: inactive
- Potency [10]: inactive
- Potency [18]: inactive
- Potency [11]: inactive
- outcome [12]: inactive
- Potency [13]: inactive
- Potency [14]: 36.2 µM (active) and inactive
- Potency [15]: inactive

Compound: C[C@]12CC[C@@H]3c4ccc(O)cc4CC[C@H]3[C@@H]1CC[C@@H]2O
- Potency [1]: inactive
- Potency [2]: inactive
- Potency [3]: 43.6 µM (active) and inactive
- Potency [4]: inactive
- Potency [5]: inactive
- Potency [16]: 19.5 µM (active)
- Potency [6]: inactive
- Potency [7]: inactive
- Potency [8]: inactive
- Potency [9]: inactive
- Potency [18]: inactive
- Potency [11]: inactive
- outcome [12]: inactive
- Potency [13]: inactive
- Potency [14]: inactive

Compound: Nc1ccc(N)c(Cl)c1
- Potency [1]: inactive and 27.5 µM (active)
- Potency [2]: inactive and 38.9 µM (active)
- Potency [3]: inactive and 43.6 µM (active)
- Potency [4]: inactive and 27.5 µM (active)
- Potency [5]: inactive and 43.6 µM (active)
- Potency [16]: inactive
- Potency [17]: 21.8 µM (active) and 43.6 µM (active)
- Potency [6]: inactive
- Potency [7]: inactive and 38.9 µM (active)
- Potency [8]: inactive
- Potency [9]: inactive
- Potency [11]: inactive
- outcome [12]: inactive
- Potency [13]: 61 µM (active)

Compound: O=C1OC2(c3ccccc31)c1cc(I)c(O)c(I)c1Oc1c2cc(I)c(O)c1I
- Potency [1]: 11.8 µM (active) [middle of 4 runs]
- Potency [2]: 11.8 µM (active) [middle of 4 runs]
- Potency [3]: 13.3 µM (active) [middle of 4 runs]
- Potency [4]: 13.3 µM (active) [middle of 4 runs]
- Potency [5]: 39 µM (active) and 27.9 µM (active)
- Potency [16]: 49.1 µM (active) and inactive
- Potency [6]: 12.3 µM (active) [middle of 4 runs]
- Potency [7]: 11.8 µM (active) [middle of 4 runs]
- Potency [9]: 9.71 µM (active) [middle of 4 runs]
- Potency [18]: inactive
- Potency [11]: inactive
- Potency [13]: 15.5 µM (active) [middle of 4 runs]
- Potency [14]: 15.5 µM (active) [middle of 4 runs]
- Potency [15]: inactive

Compound: Cc1ccc(C(C)(C)C)c(O)c1
- Potency [1]: 23.8 µM (active) and 21.9 µM (active)
- Potency [2]: inactive
- Potency [3]: 38.9 µM (active)
- Potency [4]: 18.9 µM (active) and inactive
- Potency [5]: inactive
- Potency [16]: inactive
- Potency [6]: inactive
- Potency [7]: inactive and 43.6 µM (active)
- Potency [8]: inactive
- Potency [9]: inactive
- Potency [10]: inactive
- Potency [11]: inactive
- outcome [12]: inactive
- Potency [15]: inactive

Compound: CCO[Si](CCCNC(N)=O)(OCC)OCC
- Potency [1]: inactive
- Potency [2]: inactive
- Potency [3]: inactive
- Potency [4]: inactive
- Potency [5]: inactive
- Potency [16]: inactive
- Potency [17]: inactive
- Potency [6]: inactive
- Potency [7]: inactive
- Potency [8]: inactive
- Potency [9]: inactive
- Potency [10]: inactive
- Potency [11]: inactive
- outcome [12]: inactive
- Potency [13]: inactive
- Potency [14]: inactive
- Potency [15]: inactive

Compound: C=C1C[C@H]2[C@@H]3C=C(C)C4=CC(=O)CC[C@]4(C)[C@H]3CC[C@]2(C)[C@@]1(OC(C)=O)C(C)=O
- Potency [1]: inactive
- Potency [2]: inactive
- Potency [3]: inactive
- Potency [4]: inactive
- Potency [5]: inactive
- Potency [17]: inactive
- Potency [19]: inactive
- Potency [6]: 1.41 µM (active) and 6.01 µM (active)
- Potency [7]: inactive
- Potency [8]: inactive
- Potency [9]: inactive
- Potency [20]: inactive
- Potency [10]: inactive
- Potency [11]: inactive
- outcome [12]: inactive
- Potency [13]: inactive
- Potency [14]: inactive
- Potency [15]: inactive

Compound: CC(=O)[C@H]1CC[C@H]2[C@@H]3CC=C4C[C@@H](O)CC[C@]4(C)[C@H]3CC[C@]12C
- Potency [1]: inactive
- Potency [2]: inactive
- Potency [3]: inactive
- Potency [4]: inactive
- Potency [5]: inactive
- Potency [16]: inactive
- Potency [6]: inactive
- Potency [7]: inactive
- Potency [8]: inactive
- Potency [9]: inactive
- Potency [10]: inactive
- Potency [11]: inactive
- outcome [12]: inactive
- Potency [13]: inactive
- Potency [14]: inactive
- Potency [15]: inactive

Compound: CCCOCCO
- Potency [1]: inactive
- Potency [2]: inactive
- Potency [3]: inactive
- Potency [4]: inactive
- Potency [5]: inactive
- Potency [16]: inactive
- Potency [19]: inactive
- Potency [6]: inactive
- Potency [7]: inactive
- Potency [8]: inactive
- Potency [9]: inactive
- Potency [11]: inactive
- outcome [12]: inactive
- Potency [13]: inactive
- Potency [14]: inactive

Compound: O=C(O)c1ccc(O)cc1
- Potency [1]: inactive
- Potency [2]: inactive
- Potency [3]: inactive
- Potency [4]: inactive
- Potency [5]: inactive
- Potency [16]: inactive
- Potency [19]: inactive
- Potency [6]: inactive
- Potency [7]: inactive
- Potency [8]: inactive
- Potency [9]: inactive
- Potency [11]: inactive
- outcome [12]: inactive
- Potency [13]: inactive
- Potency [14]: inactive
- Potency [15]: inactive

Reference: PubChem BioAssay (Tox21)
